# Source: ChEMBL document CHEMBL4513216, “Probing the Open Global Health Chemical Diversity Library for Multistage-Active Starting Points for Next-Generation Antimalarials” (ACS Infect Dis, 2020)
# About 8,600 (12%) of roughly 69,000 compounds showed an effect of 50% or more. Only a selection was taken, and strong results are over-represented in it overall.
# Test system: Plasmodium berghei
# Assay: Screen against P. berghei liver stage (PbLuc), transformed with Luciferase, at 10uM
# Type: functional, HepG2
# Conditions: tested at 10 uM
row,SMILES,INHIBITION [%]
1,Cc1n[nH]c(SCC(=O)NC(c2ccccn2)C(C)C)n1 (stereo not given),58.7
2,O=C(c1ccc(-c2ccc(O)nc2)s1)N1CCSCC1,3.295
3,Cc1ccc(CNCc2ccc(N3CCC(CO)CC3)nc2)c(C)c1,58.7
4,COc1cc(C)c(C(C)Nc2ncc(C(N)=O)cc2Cl)cc1OC (stereo not given),-37.7
5,COCCN1CCN(c2nc(O)cc(Cc3ccccc3F)n2)CC1,38.7
6,C=c1ncsc1=C1NN=C(C2CCCN2C(=O)CCn2ccc(C)n2)O1 (stereo not given),21.95
7,Cc1nc(N(C)C)ncc1C(=O)N[C@@H]1CCc2ccccc21,27.4
8,O=C(c1cnccn1)N1C[C@@H]2OCC(=O)N(CC3CCCCC3)[C@@H]2C1,26.4
9,c1ccc(-c2nnc(CNCCn3cccn3)o2)cc1,32.6
10,Cc1nn(C)cc1NC(=O)CN1CCC(Oc2cnccn2)CC1,-2.09
11,O=C(CCCc1nnc(-c2ccccc2)o1)N1CCC1,28.8
12,CCS(=O)(=O)N(C)C1CCN(c2cccc(F)c2C(C)=O)CC1,-9.35
13,O=C(N[C@@H]1CN[C@H]2CCCO[C@H]21)c1cnccn1,52
14,CN(C)C(=O)N1CC2(CCN(S(C)(=O)=O)CC2)c2ccccc21,-43.1
15,COCCN1CCCC2(CCN(c3ccsc3)C2=O)C1 (stereo not given),39.2
16,COCC1N(C(=O)Nc2ccccc2)C2CCC1(O)CC2 (stereo not given),8.61
17,CNC(=O)[C@H]1C[C@@H]2CCN(Cc3nccs3)C[C@H]2O1,26.4
18,CN1CCC(c2cccc(C(=O)N(C)C)n2)CC1,16.5
19,O=C(CCCNc1ncccn1)N1CCCC(n2ccnc2)C1 (stereo not given),-17.6
20,O=C(NC1CCC2(CCC(=O)N2CC2CC2)CC1)c1cnccn1 (stereo not given),-40.5
21,CN(C)CCN1C[C@@H]2CN(S(=O)(=O)c3cccs3)C[C@@H]2C1=O,-9.74
22,Cc1cccc(=O)n1CCCNc1ncnc2c1CCNCC2,-1.98
23,CC(C)NC(=O)c1ccc2nnc(C3CN(C)CCN3C)n2c1 (stereo not given),-37.9
24,COc1ccccc1CN1CC(O)CN(S(=O)(=O)C(C)C)CC1=O (stereo not given),28.3
25,Cc1cc2nc(SCC(=O)N3CCCC3)n(Cc3ccco3)c(O)c-2n1,34.2
26,Cc1nn(C)c(N(C)C)c1CNCc1ccnc(N2CCCC2)c1,-44.3
27,Cn1nccc1C(=O)N1C[C@@H]2CC[C@H](Oc3cccc(F)c3)[C@@H]2C1,25.6
28,Cc1ccc(CNS(=O)(=O)CCCC#N)cc1F,58.1

row,SMILES,INHIBITION [%]
1,CCn1nnc2c1C(COC)CN(Cc1ccco1)C2 (stereo not given),-30.1
2,CC(C)c1noc(CCCC(=O)NC2CCS(=O)(=O)C2)n1 (stereo not given),-7.46
3,CC(C)N(C)C(=O)CN1C(=O)OC[C@@H]1c1ccccc1,58.2
4,C=C(C)CNC(C)c1ccc(S(C)(=O)=O)c(F)c1 (stereo not given),-13.1
5,Cc1cc2nc(SCC(=O)N3CCOCC3)n(CCC(C)C)c(=O)c2[nH]1,45.8
6,CCCc1noc(C2CCN(C(=O)C3CCCO3)CC2)n1 (stereo not given),13.9
7,CN(C)C(=O)CC1CC2(CCN(CC3CC3)CC2)c2cc(F)ccc21 (stereo not given),35.3
8,Cn1ncc2c1CCCC2NCc1cccc2c1OCCCO2 (stereo not given),50.3
9,CN(c1ccncn1)C1CC2(CCN(C(=O)c3cncs3)C2)C1 (stereo not given),32.3
10,CCOC(C)C(=O)Nc1ccc(Sc2nncn2C)c(Cl)c1 (stereo not given),64.4
11,Fc1ccc(CN2CCC(c3nccnc3-n3ccnc3)CC2)cc1,37
12,Cc1cc(C)c2c(N3CCCN(C(=O)C4CCC4)CC3)ncnc2n1,30.9
13,CN(C)CCO[C@@H]1CC[C@H]2[C@H]1OCCN2C(=O)c1ccccc1F,35.2
14,CCCn1nnnc1CN1Cc2ccccc2CC1c1nnc(C)o1 (stereo not given),-25.6
15,CNC(=O)N1C[C@@H]2C[C@H](C(=O)NCc3cccnc3)[C@H](C1)O2,7.65
16,CNC(=O)N1CC[C@@H]2CN(CCc3cccc(OC)c3)S(=O)(=O)[C@@H]2CC1,8.31
17,Cc1ccccc1CC(=O)N1C[C@@H]2COC[C@]2(CN(C)C)C1,20.5
18,CC1(C)CN(Cc2ccncc2)CCS1(=O)=O,21.9
19,Cc1ccn2ncc(C(=O)N3CCCC(n4nc(C)nc4C)C3)c2n1 (stereo not given),11.5
20,OC1(CN2CCCCC2)CCN(c2cccc(C(F)(F)F)n2)C1 (stereo not given),46.7
21,CS(=O)(=O)N1C[C@H]2N(c3ncccn3)CCC[C@@]2(C(=O)NCC2CC2)C1,35.8
22,O=C(CC1CC1)NCc1cn2c(n1)CN(C(=O)c1cccnc1)CC2,-5.69
23,COCc1cnc2n1CCN(C(=O)c1oc3ccccc3c1C)C2C (stereo not given),52.1
24,Cc1ccccc1OCCC(=O)N1CCC(c2nncn2C)CC1,-4.94
25,c1cc(-c2ccc3c(c2)CCC32CCN(c3nncs3)CC2)ccn1,62.8
26,CCOCc1cnc2n1CCN(C(=O)c1cn(C)c3ccccc13)C2C (stereo not given),57.5
27,COc1ccccc1CNc1ncc(-c2cc(C)no2)c(C(C)C)n1,79.7
